Measured values: PubChem BioAssay AID1220 (Sanford-Burnham Center for Chemical Genomics, 2008)
The campaign covered roughly 190,000 compounds. About 1,300 (0.68%) were called active. Cut-off read from the data, not from the text of the source: active = inhibition above about 50%; inactive = the rest. Shown is part of a subset that was picked to be rich in actives.

Molecular target: Mannose-6-phosphate isomerase (Homo sapiens) (UniProt P34949)
Assay: human PMI inhibitors, high substrate, primary screen, biochemical, fluorescence intensity, high mannose 6-phosphate (AID 1220)
Conditions: recombinant PMI enzyme, coupled fluorescence intensity; at 20 µM; active compounds read high

Chain of Mannose-6-phosphate isomerase (Homo sapiens) (P34949 whole entry, looked up): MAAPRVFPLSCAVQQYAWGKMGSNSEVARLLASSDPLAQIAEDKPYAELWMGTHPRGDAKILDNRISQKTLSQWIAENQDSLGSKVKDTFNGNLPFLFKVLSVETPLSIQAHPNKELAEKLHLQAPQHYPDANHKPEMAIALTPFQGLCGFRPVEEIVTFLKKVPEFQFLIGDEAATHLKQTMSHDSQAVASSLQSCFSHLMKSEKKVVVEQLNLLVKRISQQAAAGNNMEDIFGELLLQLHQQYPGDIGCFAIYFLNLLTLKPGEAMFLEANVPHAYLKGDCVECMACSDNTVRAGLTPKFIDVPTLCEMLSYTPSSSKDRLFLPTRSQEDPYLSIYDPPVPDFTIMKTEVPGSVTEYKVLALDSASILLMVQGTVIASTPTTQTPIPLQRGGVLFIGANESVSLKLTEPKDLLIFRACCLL

Structure (SMILES) | inhibition
FC(F)(F)C1=CC(c2ccccc2)=NCCN1 | 0.2% (inactive)
CCN(CC)S(=O)(=O)c1cccc(C(=O)Nc2ccc(C#N)cc2)c1 | 16.5% (inactive)
COc1ccc([N+](=O)[O-])cc1NC(=O)Nc1cccc(Cl)c1 | -1.5% (inactive)
Nc1nn2c(-c3ccccc3)cc(=O)[nH]c2c1N=Nc1ccc(O)cc1 | 55.4% (active)
COc1ccc(S(=O)(=O)Nc2cc3c4c(oc3c3ccccc23)CC(C)(C)CC4=O)cc1 | 50.1% (active)
CN(C)C(=O)c1cn(-c2ccccc2)nc1-c1cccs1 | -7.1% (inactive)
CCN(CC)c1ccc(C=Nc2ccccc2C)c(O)c1 | 66.6% (active)
CC(C)(C)CNc1cc(N2CCCC2)ccc1[N+](=O)[O-] | 11.3% (inactive)
O=S(=O)(Nc1c(S(=O)(=O)c2ccccc2)c2nc3ccccc3nc2n1C1CCCCC1)c1ccccc1 | 59.7% (active)
CN(CCO)c1cc(N2CCCCC2)c2nonc2c1[N+](=O)[O-] | 42.4% (inactive)
CC1=C(C(=O)Nc2ccccc2)C(c2ccccc2[N+](=O)[O-])NC(=O)N1 (configuration not stated) | 53.3% (active)
O=C(N/N=C/c1ccc(Br)o1)c1cccnc1 | 5.3% (inactive)
COC(=O)/C=C1/N/C(=N\c2nc(C)cc(C)n2)N(c2cccc(C)c2)C1=O | 50.4% (active)
Cc1nccn1Cc1cccc2ccccc12 | -0.7% (inactive)
O=c1cc(N2CCCCCC2)[nH]c(=O)n1-c1ccccc1Cl | -6.5% (inactive)
COCCCNC(=S)NNC(=O)c1ccc(S(=O)(=O)N2CCC(C)CC2)cc1 | -5.4% (inactive)
CC1(C)CC(CC(=O)O)(c2ccc(F)cc2)CCO1 (configuration not stated) | 3% (inactive)
Cc1cc(=O)oc(C)c1C(=O)OCC(=O)c1ccc2ccccc2c1 | -11.8% (inactive)
CC(C)(C)c1ccc(NC(=O)CNC2CCCc3ccccc32)cc1 (configuration not stated) | -3.2% (inactive)
COc1cc(Cl)cc2c1Sc1ccccc1/C2=C/CCN(C)C | -9.3% (inactive)
Cc1ccc(C=Nc2ccccc2C(N)=O)cc1 | 0.6% (inactive)
CCOC(=O)c1ccc(NCc2nc3ccccc3[nH]2)cc1 | -1.4% (inactive)
CCCCC(=Nc1ccc(N)cc1)C1=C(O)C(C(=O)OC)C(C)(C)CC1=O (configuration not stated) | 15.5% (inactive)
NC(=O)C1=C[C@H](c2ccc(C(F)(F)F)cc2)C[C@H](OCc2ccc(CO)cc2)O1 | 43.9% (inactive)
COc1ccc(CC(=O)Nc2cccc(SC)c2)cc1 | 1.7% (inactive)
CCn1c(SCC(=O)c2ccc(C)cc2)nnc1-c1ccoc1C | -13.6% (inactive)

Structure (SMILES) | inhibition
CCc1c(C(=O)Nc2ccc(OC)c(Cl)c2)[nH]c(C)c1C(C)=O | -0.2% (inactive)
CCCCCn1c(=O)[nH]c2c(c1=O)CCC2 | 4.7% (inactive)
NCC(O)(c1ccc(Cl)cc1)c1ccc(Cl)cc1 | 10.4% (inactive)
COc1ccc2c(c1)CCC1C2=NN(/C(C)=C/C(C)=O)C1c1cccc(F)c1 (configuration not stated) | 44.4% (inactive)
c1ccc(COCCN2CCN(CCOCc3ccccc3)CC2)cc1 | 3.2% (inactive)
Brc1ccc(-c2noc(COc3ccc4c(c3)CCC4)n2)o1 | 14% (inactive)
COc1cc(CNCC2CCCO2)ccc1OCC(N)=O (configuration not stated) | -5.5% (inactive)
CC(C)N1C(=O)S/C(=C/c2ccc(Sc3nc4ccccc4[nH]3)o2)C1=O | 13.6% (inactive)
COc1ccc(CN2CCN(c3ccccn3)CC2)c(OC)c1 | -6.3% (inactive)
O=C(CCC1CCCC1)Nc1nnc(-c2ccc3c(c2)OCO3)s1 | 1.1% (inactive)
Cc1ccc2cccc(O)c2[n+]1[O-] | 53.5% (active)
COc1ccc(/C=N/Nc2nccnc2Cl)cc1 | -6.9% (inactive)
N#C/C(=C1\C(=O)Nc2c(Cl)cc(Cl)cc21)c1nnc2n1CCCCC2 | 51% (active)
COc1ccc(N/C(C)=C/C(=O)c2ccccc2)cc1 | 14.3% (inactive)
O=C(c1ccccc1)c1cc2c(cc1[N+](=O)[O-])OCCO2 | 10.9% (inactive)
CN1C(=S)SC(N(O)C(=O)Nc2cccc3ccccc23)C1(C)C (configuration not stated) | 62.9% (active)
O=[N+]([O-])c1ccccc1S(=O)(=O)N1CCN(Cc2ccc3c(c2)OCO3)CC1 | -3.6% (inactive)
Cc1noc(C)c1Cn1nc(C(=O)O)c2ccccc2c1=O | 1.4% (inactive)
Cc1cc(C)nc(N/N=C/c2cccc3ccccc23)n1 | -14.6% (inactive)
CCCN(Cc1cc2ccc(C)cc2[nH]c1=O)C(=O)c1ccccn1 | 11% (inactive)
C=CCn1c(SCC(=O)Nc2cccc3ccccc23)nc(O)c(CC)c1=O | -3.4% (inactive)
CC(=O)c1ccc(NC2OC(C)C(O)C(O)C2O)cc1 (configuration not stated) | 20.1% (inactive)
CCOC(=O)CNC(=O)CSc1nnc(SCC(=O)NCC(=O)OCC)s1 | -6.4% (inactive)
CCN(CC)c1ccc(NC2=C(Cl)C(=O)c3ccccc3C2=O)cc1 | 56.9% (active)
CCCC(=O)OCCNc1cc(Sc2nc3ccccc3[nH]2)c2nonc2c1[N+](=O)[O-] | 33% (inactive)
Cn1c(CNc2ccccc2O)nc2ccccc21 | 61.3% (active)

Structure (SMILES) | inhibition
CC(CCc1ccccc1)NC(=O)CN1CCc2ccccc2C1 (configuration not stated) | 3.9% (inactive)
Cc1cccnc1CCNC(=O)CCc1nnc(CCc2ccccc2)o1 | 17.7% (inactive)
COc1ccc2[nH]c3c(=O)n(Cc4ccc(C(=O)NCC5CCCO5)cc4)c(=S)[nH]c3c2c1 (configuration not stated) | 3.5% (inactive)
COC(C(=O)Nc1ccc(F)cc1F)c1ccccc1 (configuration not stated) | 0.3% (inactive)
Cn1c(Cn2c(=O)sc3ccccc32)nnc1SCc1cccc(F)c1 | -7.7% (inactive)
COc1cc(C2Nc3ccc4ncccc4c3C3=C2C(=O)CCC3)ccc1O (configuration not stated) | 46.7% (inactive)
O=C(O)CC1NC(=O)N(C2CCCCC2)C1=O (configuration not stated) | -10% (inactive)
COc1cccc(C2=NCCc3cc4c(cc32)OCO4)c1OC | 1.3% (inactive)
COc1nsnc1N1CCOCC1 | -11.2% (inactive)
Cc1nn(-c2ccccc2)c2[nH]c(=O)c(CNCc3ccc4c(c3)OCO4)cc12 | 2.9% (inactive)
CCOC(=O)Cc1csc(SCC(=O)NC2CCCCC2)n1 | -6% (inactive)
Cc1cc(-c2ccco2)n(-c2ccccc2)n1 | 50.5% (active)
CCOC(=O)Cc1csc(NC(=O)NC2(C(F)(F)F)Oc3cc(Cl)c(Cl)cc3O2)n1 | 54.7% (active)
O=C(C1=C[C@@H](c2coc3ccccc3c2=O)C[C@@H](OCc2ccc(CO)cc2)O1)N1CCOCC1 | -6.8% (inactive)
COc1ccccc1NC(=O)CC1S/C(=N/N=C2\CCCc3ccccc32)NC1=O (configuration not stated) | 6.9% (inactive)
COc1ccc(NC(=O)c2cc(OC)c(OC)c(OC)c2)cn1 | 8.4% (inactive)
CCOC(=O)N/N=C1\CC(C)CC(C)(C)C1 (configuration not stated) | 4.2% (inactive)
C/C(=C\C(=S)Nc1ccccc1)Nc1ccc2ccccc2c1 | 60% (active)
CC(Oc1ccc(Br)cc1)C(=O)NCc1ccccn1 (configuration not stated) | -0.8% (inactive)
CCOC(=O)N1CCC(c2nc(C)sc2C(=O)O)CC1 | 1.2% (inactive)
CC1(C)CC2CC(C)(CN2CC(=O)C(C#N)c2ccccc2)C1 (configuration not stated) | -41% (inactive)
Cc1oc(/N=C/c2ccc(Cl)cc2Cl)c(C#N)c1C | -5.8% (inactive)
Cc1cc(C(=O)Nc2ccccc2C#N)n(-c2ccccc2)n1 | 1.2% (inactive)
CCCN1C(=O)S/C(=C\c2ccc(N3CCOCC3)cc2C)C1=O | 9.4% (inactive)
CCOc1cc(-c2cc(N)n[nH]2)cc(OCC)c1OCC | 61.2% (active)
COc1ccc(N2CCN(c3ccc(C(N)=O)cc3[N+](=O)[O-])CC2)cc1 | 16.5% (inactive)

Structure (SMILES) | inhibition
O=C(C1=C[C@@H](c2ccc(C(F)(F)F)cc2)C[C@@H](OCCCCO)O1)N1CCOCC1 | -1.4% (inactive)
CCCC(C(=O)NC1CCCC1)N(Cc1ccc2c(c1)OCO2)C(=O)c1snc(C(N)=O)c1N (configuration not stated) | -8.2% (inactive)
Cc1nn(C)c(C)c1CS(=O)(=O)c1ccccc1 | 2.6% (inactive)
Brc1ccc2[nH]ncc2c1 | -2.5% (inactive)
CN(C)c1c([N+](=O)[O-])cc2[nH]c(=O)[nH]c2c1[N+](=O)[O-] | 9.6% (inactive)
O=C1c2cccc3cccc(c23)C(=O)N1c1nccs1 | 8.2% (inactive)
CC1(C)CC(=O)C(C=Nc2ccc3[nH]ncc3c2)=C(O)C1 | 38.6% (inactive)
COc1ccc(NC(=O)CSc2cc(C)ccc2C)cn1 | 10.5% (inactive)
CN(C)c1nc(OCCOC(=O)c2ccccc2)nc(N(C)C)n1 | 10% (inactive)
CCOC(=O)c1c(NCC2CCCO2)c2ccccc2[nH]c1=O (configuration not stated) | -10.2% (inactive)
C#CC(CC)(CC)NC(=O)Nc1ccccc1C(=O)OC | 64.6% (active)
CCCCOc1ccc(CN2CCCCC2)cc1 | 14.9% (inactive)
Cc1ccc(-n2nc3ccc(NC(=O)C(C)C)cc3n2)cc1 | 13.3% (inactive)
CN(C)c1ccc(C(=S)N2CCN(C(=S)Nc3cccc4ccccc34)CC2)cc1 | 51.7% (active)
CC(=O)OCCCNc1cc(Sc2ccc(C)cc2)c2nonc2c1[N+](=O)[O-] | 45.7% (inactive)
O=C(/C=C/c1ccco1)Nc1nc(-c2ccccn2)cs1 | 25.9% (inactive)
O=C(Nc1ccccc1-c1ccccc1)C1CCC1 | 8.4% (inactive)
CCc1ccc(NC(=O)CC2C(=O)Nc3c2c(=O)n(C)c(=O)n3C)cc1 (configuration not stated) | 2.9% (inactive)
COc1ccc(OC)c2sc(NC(=O)CCSc3ccccc3)nc12 | 2.1% (inactive)
CCC(C)C(=O)N1c2ccccc2C(=C2SC(C(=O)OC)=C(C(=O)OC)S2)C(=S)C1(C)C (configuration not stated) | 48.7% (inactive)
CCC(CC)N=C1NS(=O)(=O)c2cc([N+](=O)[O-])ccc21 | -4.3% (inactive)
C=CCOc1c(Br)cc(CNc2ccc(NC(=O)C(C)C)cc2)cc1OCC | 22.7% (inactive)
c1ccc(CC2CNc3ccccc3CN2)cc1 (configuration not stated) | -7% (inactive)
CCOc1cc(NC(=S)NCC2CCCO2)c(OCC)cc1NC(=O)c1cccc(C)c1 (configuration not stated) | 17% (inactive)
